About 3,300 (8.5%) of roughly 39,000 compounds were called active. Many of the other results were omitted from the sample, so actives are more common in it than they were.
tested on: HepG2; assay: cytotoxicity call (relative viability < 0.9); details: 10 µM

SMILES	cytotoxicity call
Cc1noc(C)c1NC(=O)Nc1ccc2c(c1)C(=O)N([C@@H](C)CO)C[C@H](C)[C@@H](CN(C)Cc1ccccc1)OCCCC[C@@H](C)O2	inactive
C[C@@H]1CN([C@@H](C)CO)C(=O)c2cc(NC(=O)Cn3cnnn3)ccc2O[C@@H]1CN(C)Cc1ccc(C(=O)O)cc1	inactive
C[C@H](CO)N1C[C@H](C)[C@@H](CN(C)C(=O)NC2CCCCC2)OCCCC[C@H](C)Oc2ccc(NC(=O)Cc3ccccc3)cc2C1=O	inactive
C[C@@H]1CCCCO[C@H](CN(C)S(=O)(=O)c2ccc(F)cc2)[C@@H](C)CN([C@H](C)CO)C(=O)c2cc(NS(C)(=O)=O)ccc2O1	inactive
C[C@H](CO)N1C[C@H](C)[C@@H](CN(C)CC2CCCCC2)Oc2ccc(NC(=O)CCCCCC(=O)Nc3ccccc3N)cc2C1=O	active
CC(=O)Nc1nc(C(=O)O)cs1	inactive
COc1ccc(NC(=O)Nc2ccc3c(c2)C(=O)N([C@H](C)CO)C[C@@H](C)[C@@H](CN(C)Cc2ccc(Cl)c(Cl)c2)O3)cc1	inactive
C[C@H]1CN([C@@H](C)CO)C(=O)c2cccc(NS(=O)(=O)c3ccc(F)cc3)c2O[C@H]1CN(C)C(=O)Nc1ccc(C(F)(F)F)cc1	inactive
C[C@H]1CN([C@@H](C)CO)C(=O)Cc2cc(NC(=O)Nc3ccc(C(F)(F)F)cc3)ccc2O[C@H]1CN(C)Cc1ccc(C(F)(F)F)cc1	active
C[C@@H]1CN([C@@H](C)CO)C(=O)Cc2cc(NC(=O)Nc3ccc(C(F)(F)F)cc3)ccc2O[C@@H]1CN(C)C(=O)Nc1ccccc1	active
C[C@@H]1CCCCO[C@@H](CN(C)C(=O)Nc2ccc(C(F)(F)F)cc2)[C@H](C)CN([C@@H](C)CO)C(=O)c2cc(NC(=O)Nc3ccc4c(c3)OCO4)ccc2O1	inactive
C[C@H](CO)N1C[C@H](C)[C@@H](CN(C)Cc2ccc(Oc3ccccc3)cc2)Oc2ccc(NC(=O)Cc3cn(C)c4ccccc34)cc2C1=O	active
COc1ccc(NC(=O)Nc2ccc3c(c2)C(=O)N([C@H](C)CO)C[C@@H](C)[C@@H](CN(C)Cc2ccc(C(F)(F)F)cc2)OCCCC[C@H](C)O3)cc1	inactive
CCc1ccc(CCOc2ccc(CC3SC(=O)NC3=O)cc2)nc1.Cl (stereo not given)	inactive
C=CC(C)(O)CCC=C(C)C (stereo not given)	inactive
C[C@@H]1CN([C@@H](C)CO)C(=O)c2cccc(NS(=O)(=O)c3ccc(Cl)cc3)c2O[C@H]1CN(C)Cc1ccc(Cl)c(Cl)c1	inactive
Cc1ccc(S(=O)(=O)N[C@@H]2C=C[C@H](CC(=O)NCCN3CCCCC3)O[C@H]2CO)cc1	inactive
COc1ccc(NC(=O)Nc2ccc3c(c2)C(=O)N([C@H](C)CO)C[C@@H](C)[C@H](CN(C)C(=O)NC2CCCCC2)OCCCC[C@@H](C)O3)cc1	inactive
C[C@@H]1CCCCO[C@@H](CN(C)Cc2ccc(Cl)c(Cl)c2)[C@@H](C)CN([C@@H](C)CO)C(=O)c2cc(NC(=O)C3CCCCC3)ccc2O1	inactive
CC(C)NC(=O)N(C)C[C@H]1Oc2ccc(NC(=O)CCC(F)(F)F)cc2CC(=O)N([C@@H](C)CO)C[C@@H]1C	active
COC(=O)c1c2oc(c1C(=O)OC)C(=O)N[C@@H](Cc1ccccc1)Cn1cc(nn1)[C@H](Cc1ccccc1)NC(=O)N[C@@H](CO)CC2	inactive
CC(C)CNC(=O)C(=O)NC(C)C	inactive

SMILES	cytotoxicity call
Nc1nc(=O)c2nc(CNc3ccc(C(=O)N[C@@H](CCC(=O)O)C(=O)O)cc3)cnc2[nH]1	inactive
Cc1ccc(S(=O)(=O)Nc2ccc3c(c2)C(=O)N([C@H](C)CO)C[C@@H](C)[C@H](CN(C)C(=O)Nc2ccc(F)cc2)OCCCC[C@H](C)O3)cc1	active
C[C@H]1CN([C@@H](C)CO)C(=O)c2cc(NC(=O)Nc3ccccc3)ccc2O[C@H]1CN(C)Cc1ccc(-c2ccccc2)cc1	inactive
Cc1noc(C)c1S(=O)(=O)Nc1ccc2c(c1)C(=O)N([C@@H](C)CO)C[C@@H](C)[C@@H](CN(C)S(=O)(=O)c1ccccc1)O2	inactive
OC[C@@H](O)[C@@H](O)[C@@H](O)/C=N/Nc1ccccc1	inactive
C[C@H](CO)N1C[C@H](C)[C@@H](CN(C)Cc2cccc(F)c2)OCc2ccccc2-c2c(n(C)c3ccccc23)C1=O	inactive
CCC(=O)Nc1ccc2c(c1)C(=O)N(C)C[C@@H](OC)[C@@H](C)CN(C(=O)CN1CCOCC1)[C@@H](C)CO2	inactive
C[C@@H]1CCCCO[C@H](CN(C)Cc2ccc(C(F)(F)F)cc2)[C@@H](C)CN([C@@H](C)CO)C(=O)c2cc(NC(=O)NC3CCCCC3)ccc2O1	active
Cc1noc(C)c1NC(=O)Nc1ccc2c(c1)C(=O)N([C@@H](C)CO)C[C@H](C)[C@H](CN(C)Cc1ccncc1)OCCCC[C@H](C)O2	inactive
C=CCNC(=O)[C@H]1[C@@H]2C(=O)O[C@@H](c3ccccc3)[C@@H](c3ccccc3)N2[C@@H](c2ccc(OCCO)cc2)[C@]12C(=O)N(C(=O)OCCOC)c1ccc(C#CC3(O)CCCCCC3)cc12	inactive
COc1ccc([Si](C)(C)[C@@H]2[C@@H](CC(=O)N(CCO)Cc3ccccc3)O[C@]3(C(=O)N(Cc4cccc(N5CCOC5=O)c4)c4ccccc43)[C@H]2C)cc1	inactive
COc1ccc(C2=N[C@@H](c3ccc(Cl)cc3)[C@@H](c3ccc(Cl)cc3)N2C(=O)N2CCNC(=O)C2)c(OC(C)C)c1	active
C[C@H](CO)N1C[C@H](C)[C@@H](CN(C)Cc2ccc(Cl)c(Cl)c2)OCCCC[C@H](C)Oc2ccc(NC(=O)Cc3ccccc3)cc2C1=O	active
COc1ccc(NC(=O)Nc2cccc3c2O[C@H](CN(C)Cc2ccc(Cl)c(Cl)c2)[C@@H](C)CN([C@@H](C)CO)C3=O)cc1	inactive
COc1ccc(CN(C)C[C@@H]2Oc3ccc(NS(=O)(=O)c4cn(C)cn4)cc3C(=O)N([C@@H](C)CO)C[C@@H]2C)cc1	inactive
C[C@@H]1CN([C@@H](C)CO)C(=O)c2cc(NC(=O)NC3CCCCC3)ccc2O[C@@H](C)CCCCO[C@@H]1CN(C)Cc1ccncc1	inactive
O=C(NC(Cc1cc(=O)[nH]c2ccccc12)C(=O)O)c1ccc(Cl)cc1 (stereo not given)	active
COc1ccc(CN(C)C[C@@H]2OCCCC[C@@H](C)Oc3ccc(NS(=O)(=O)c4ccc(C)cc4)cc3C(=O)N([C@H](C)CO)C[C@@H]2C)cc1	inactive
COc1ccc(CN(C)C[C@H]2Oc3ccc(NC(=O)CCCCCC(=O)Nc4ccccc4N)cc3CC(=O)N([C@@H](C)CO)C[C@@H]2C)cc1	inactive
C[C@@H]1CN([C@H](C)CO)C(=O)c2cc(NC(=O)CCC(F)(F)F)ccc2O[C@@H](C)CCCCO[C@H]1CN(C)C(=O)Nc1ccc(C(F)(F)F)cc1	inactive
CC(C)COC(=O)CNc1n[nH]c(=O)[nH]c1=O	inactive
COc1ccc(S(=O)(=O)Nc2cccc3c2O[C@@H](CN(C)Cc2ccc(-c4ccccc4)cc2)[C@H](C)CN([C@H](C)CO)C3=O)cc1	inactive

SMILES	cytotoxicity call
C[C@H](CO)N1C[C@H](C)[C@H](CN(C)C(=O)Nc2cccc3ccccc23)Oc2ccc(NS(=O)(=O)c3ccccc3)cc2C1=O	inactive
C[C@@H]1CN([C@@H](C)CO)C(=O)Cc2cc(NS(C)(=O)=O)ccc2O[C@@H]1CN(C)Cc1ccc(C(F)(F)F)cc1	inactive
C[C@H](CO)N1C[C@H](C)[C@H](CN(C)Cc2ccccc2)OCc2ccccc2-c2c(n(C)c3ccccc23)C1=O	inactive
C[C@@H]1CCCCO[C@H](CN(C)S(=O)(=O)c2ccc(F)cc2)[C@@H](C)CN([C@H](C)CO)C(=O)c2cc(NC(=O)Nc3ccc(C(F)(F)F)cc3)ccc2O1	active
CC(=O)N(C)C[C@H]1Oc2cc(C#CCN(C)C)ccc2S(=O)(=O)N([C@@H](C)CO)C[C@@H]1C	inactive
CC(C)CC#Cc1ccc2c(c1)O[C@@H](CN(C)C(=O)Cc1ccncc1)[C@H](C)CN([C@H](C)CO)S2(=O)=O	inactive
O=C(C[C@@H]1C[C@H]2c3cc(NC(=O)Cc4ccncc4)ccc3O[C@H]2[C@H](CO)O1)NCCN1CCCCC1	inactive
CCOc1nc2cccc(C(=O)O[C@@H](C)OC(=O)OC3CCCCC3)c2n1Cc1ccc(-c2ccccc2-c2nn[nH]n2)cc1	inactive
C[C@@H]1CN([C@H](C)CO)C(=O)c2cc(NC(=O)Nc3ccccc3)ccc2O[C@@H](C)CCCCO[C@@H]1CN(C)CC1CCCCC1	inactive
COc1cccc(S(=O)(=O)Nc2ccc3c(c2)[C@@H]2C[C@H](CC(=O)N4CCCCC4)O[C@@H](CO)[C@@H]2O3)c1	inactive
C[C@@H]1CN([C@H](C)CO)C(=O)c2cc(NC(=O)Nc3cccc4ccccc34)ccc2O[C@@H](C)CCCCO[C@@H]1CN(C)Cc1ccc2c(c1)OCO2	active
O=C(C[C@H]1C=C[C@H](NC(=O)Cc2ccccn2)[C@@H](CO)O1)NCCCN1CCOCC1	inactive
CCCCc1nc(-c2ccc(OCCCN(CC)CC)cc2)cn1-c1ccc(Oc2ccc(Cl)cc2)cc1	active
O=C(/C=C/c1ccc(CNc2ccc([C@H]3O[C@@H](CSc4ccncc4)C[C@H](c4ccccc4)O3)cc2)cc1)NO	active
O=C(O[C@@H]1Cc2c(O)cc(O)cc2O[C@@H]1c1cc(O)c(O)c(O)c1-c1c([C@H]2Oc3cc(O)cc(O)c3C[C@H]2O)cc(O)c(O)c1O)c1cc(O)c(O)c(O)c1	inactive
Cc1noc(C)c1S(=O)(=O)N(C)C[C@H]1Oc2ccc(NC(=O)c3ccncc3)cc2CC(=O)N([C@H](C)CO)C[C@@H]1C	inactive
C[C@@H]1CCCCO[C@@H](CN(C)Cc2ccc3c(c2)OCO3)[C@@H](C)CN([C@@H](C)CO)C(=O)c2cc(NC(=O)c3ccccc3)ccc2O1	inactive
C[C@@H]1CN([C@H](C)CO)S(=O)(=O)c2ccc(C#CCC3CCCC3)cc2O[C@H]1CN(C)C(=O)CN(C)C	inactive
C[C@H](CO)N1C[C@H](C)[C@H](CN(C)C(=O)Nc2ccccc2)OCCCC[C@H](C)Oc2ccc(NS(=O)(=O)c3cccs3)cc2C1=O	inactive
C[C@H](CO)N1C[C@H](C)[C@H](CN(C)Cc2ccc3c(c2)OCO3)OCCCC[C@H](C)Oc2ccc(NC(=O)c3ccccc3)cc2C1=O	inactive
C[C@H](CO)N1C[C@H](C)[C@H](CN(C)C(=O)Nc2ccc(C(F)(F)F)cc2)Oc2ccc(NC(=O)Cc3ccccc3)cc2C1=O	active
